This is a sample that favours compounds with a hit; in the whole collection about 0.86% have one here.
BLM inh: inhibitors of human Bloom syndrome helicase BLM; P54132; recombinant BLM DNA unwinding, fluorescence dequenching; Potency, µM (series often up to 56.1 µM), without a hit: at the highest dose activity change, negative = inhibition, usual class: inhibitors; 350,000 compounds, 0.2% hits; AID 2528;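 note: plate controls were vehicle for no effect and no enzyme for full effect; nearly all actives have a fitted effect of over 35% in size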
APEX1 inh: blocks human APE1 abasic DNA cleavage | Potency, µM (series often up to 65.8 µM), inactives show top-dose activity change, negative = inhibition, usual class: inhibitors | recombinant APE1, TAMRA/BHQ-2 abasic DNA cleavage fluorescence | 350,000 compounds, 0.35% hits | P27695 | AID 2517;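 note: plate controls were vehicle for no effect and reference inhibitor for full effect; nearly all actives have a fitted effect of over 55% in size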
Target sequence (P27695 whole entry, looked up): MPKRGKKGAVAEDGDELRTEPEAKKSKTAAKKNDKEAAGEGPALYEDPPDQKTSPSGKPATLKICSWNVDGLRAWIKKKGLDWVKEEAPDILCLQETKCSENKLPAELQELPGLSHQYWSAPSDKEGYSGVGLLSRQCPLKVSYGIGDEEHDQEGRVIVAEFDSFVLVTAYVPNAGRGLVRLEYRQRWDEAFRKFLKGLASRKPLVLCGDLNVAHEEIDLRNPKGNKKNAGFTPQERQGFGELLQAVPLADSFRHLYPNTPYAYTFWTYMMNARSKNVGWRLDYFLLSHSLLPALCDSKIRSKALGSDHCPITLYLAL
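0.75 nM APE1 + cpd, 15 min RT; start w/ 50 nM TAMRA/BHQ-2 THF-abasic dsDNA; kinetic fluor 525/598 nm ×3 reads @60 s; Δ(read3−read1); normalized to DMSO and NSC13755 control wells.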
PGK inhibitor: inhibitors of T. brucei phosphoglycerate kinase; P07378; PGK/GAPDH coupled, Kinase-Glo luminescence, 60 min; Potency, µM (titrated, usually from 57.5 µM), without a hit: at the top dose activity change, negative = inhibition, usual class: inhibitors; 380,000 compounds, 0.043% hits; AID 602233; note: nearly all actives have a fitted effect of over 60% in size
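Recombinant glycosomal PGK reaction used 1,3-bisphosphoglycerate generated in-well by GAPDH (100nM final) in 100mM TEA pH 7.6, 5mM MgCl2, 0.01% Tween-20. After 60 minutes at room temperature, ATP was read by Kinase-Glo Plus luminescence end-point.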
FEN1 inhibitor: inhibitors of human flap endonuclease 1; Recombinant FEN1 flap cleavage, fluorescence, 15 min; 390,000 compounds, 0.35% hits; Potency, µM (doses to about 114 µM), without a hit: at the highest dose activity change, negative = inhibition, hits mostly inhibitors; AID 588795; P39748; note: nearly all actives have a fitted effect of over 65% in size
Target sequence (P39748 whole entry, looked up): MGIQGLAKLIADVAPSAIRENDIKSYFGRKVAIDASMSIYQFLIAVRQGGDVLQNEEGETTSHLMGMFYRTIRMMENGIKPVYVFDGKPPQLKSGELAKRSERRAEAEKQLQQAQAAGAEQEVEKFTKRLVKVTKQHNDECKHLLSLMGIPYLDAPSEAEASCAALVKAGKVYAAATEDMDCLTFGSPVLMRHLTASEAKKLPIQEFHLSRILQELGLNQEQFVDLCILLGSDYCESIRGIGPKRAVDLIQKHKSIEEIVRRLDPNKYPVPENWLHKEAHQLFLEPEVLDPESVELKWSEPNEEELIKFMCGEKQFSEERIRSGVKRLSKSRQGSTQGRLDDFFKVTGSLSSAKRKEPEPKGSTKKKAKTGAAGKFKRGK
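Enzyme 10 nM, 15 min RT preincubation with compound; start with substrate 50 nM final; reads at 0 and 15 min; qHTS titration, four-parameter Hill fit.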
GLS inh: blocks human kidney-isoform glutaminase activity; AID 624170; 410,000 compounds, 0.21% hits; Potency, µM (doses to about 45.5 µM), for the others: at the highest dose activity change, negative = inhibition, most hits filed as inhibitors; GLS enzymatic activity, qHTS titration
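Glutamate formation by hKGA was monitored fluorometrically using coupled glutamate oxidase, HRP and Amplex Red. Substrate was added as 1 mM L-glutamine solution; incubation was 30 min at RT after an initial read.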
RECQ1 inh: RECQ1 (human) helicase inhibition. P46063. RECQ1 DNA unwinding, red fluorescence kinetic read. Potency, µM (titrated, usually from 57.3 µM), inactives show at the top dose activity, negative = inhibition, hits mostly inhibitors. 240,000 compounds, 0.54% hits. AID 2549;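 note: plate controls were vehicle for no effect and no enzyme for full effect; nearly all actives have a fitted effect of over 30% in size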
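50 nM RECQ1T1 preincubated 15 min with compound in Tris pH 8.0 buffer with MgCl2, DTT, Tween-20 and 2.5 ug/ml poly(dI-dC); started with 200 nM TAMRA/BHQ-2 forked duplex and 2 mM ATP. Unwinding read as fluorescence (525/598 nm), two reads 2 h apart.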
* = called active by the depositor; i = inactive; u = inconclusive; x = no result shown; ! = not confirmed by another sample. Calls come from the whole dose curve; as a rule, active = well fitted curve in the direction sought with a large enough effect; inconclusive = small, poorly fitted or top-dose-only effect, or another doubt; inactive = no such curve, though single readings can be large; an effect the other way counts as inactive or inconclusive. Unless noted, % is set by controls: 0 for no effect and ±100 for the full control effect; potency is the fitted concentration of half-maximal effect.

SMILES | BLM inh | APEX1 inh | PGK inhibitor | FEN1 inhibitor | GLS inh | RECQ1 inh
CSc1nc(SCCO)c2sc3nc(-c4ccco4)c4c(c3c2n1)CC(C)(C)OC4 | 13µM* | u | -2% | -1% | u | 13µM*
CN(C)C(=O)c1cn(CCC#N)nc1-c1ccc2ccccc2c1 | 2% | 10% | i | 8% | -7% | x
CC1(C)S[C@@H]2[C@H](NC(=O)Cc3ccccc3)C(=O)N2[C@H]1C(=O)O | 1% | 3% | -7% | -11% | 1% | 17%
Cc1c2oc3c(C)ccc(C(=O)NC4C(=O)NC(C(C)C)C(=O)N5CCCC5C(=O)N(C)CC(=O)N(C)C(C(C)C)C(=O)OC4C)c3nc-2c(C(=O)NC2C(=O)NC(C(C)C)C(=O)N3CCCC3C(=O)N(C)CC(=O)N(C)C(C(C)C)C(=O)OC2C)c(N)c1=O (stereo unspecified) | x | 13µM* | x | x | x | 3.2µM*
COc1ccc(C2=CC3=C(Br)C(=O)C(C)(OC(=O)c4ccco4)C(=O)C3=CO2)cc1 (stereo unspecified) | 2% | 16% | u | 40µM* | -14% | -23%
COCCn1c(C)cc(O)c(C(c2ccccc2Cl)N2CCCCC2)c1=O (stereo unspecified) | 0% | x | -5% | 9% | 3% | x
COc1cccc2c1C(=O)c1c(O)c3c(c(O)c1C2=O)C[C@](O)(C(=O)CO)C[C@@H]3O[C@H]1C[C@H](N)[C@@H](O)[C@H](C)O1 | 5% | x | x | x | 1% | x
CC(=O)Nc1ccccc1C(F)(F)F | 1% | 1% | -6% | -2% | 4% | i
Cc1c(C(=O)N2CCCCC2C)sc2ncnc(N3CCc4ccccc4C3)c12 (stereo unspecified) | -13% | 3% | 2% | -7% | 0% | -13%
CCN(CC)CCCNC(=O)c1cc2c(-c3ccc(Cl)cc3)nn(C)c2s1 | 198% | u | -3% | 45µM* | -3% | 91%
CC1(C)S[C@@H]2[C@H](NC(=O)Cc3ccccc3)C(=O)N2[C@H]1C(=O)O (tested in a mixture with another compound) | x | -1% | x | x | x | x
CCOc1ccc(-c2nonc2NC(=O)c2oc3cc(Br)ccc3c2C)cc1 | -6% | x | -7% | -7% | -12% | x
O=C1OC(c2ccc3ccccc3c2O)(c2ccc3ccccc3c2O)c2ccccc21 | x | x | -6% | u | 11µM* | x
N#CC1=C(N)OC2=C(CCC/C2=C/c2ccoc2)C1c1ccoc1 (stereo unspecified) | 37% | 14µM* | x | x | x | 22µM*
CCOc1[nH]c(/N=C/c2ccc(OC)cc2)c(C#N)c1C#N | x | x | x | 79µM* | x | x
O=S(=O)(Nc1cc2nc3ccccc3nc2n1Cc1ccccc1)c1ccc(Cl)cc1 | 5µM* | 1% | i | -10% | -8% | 6%
Cc1ccc(NC(=O)c2ccc([N+](=O)[O-])o2)cc1C | -8% | -4% | -1% | 7% | 6% | 0%
O=C1CCCC2=C1C(c1ccc(Br)cc1)c1c([nH]c(=S)[nH]c1=O)N2 (stereo unspecified) | -4% | 0% | 1% | 7% | 13µM* | u
CC1(C)CC(=O)C(C(C2=C(O)CC(C)(C)CC2=O)c2ccc(O)c([N+](=O)[O-])c2)=C(O)C1 | -1% | -6% | -2% | 79µM* | -1% | 6%
Cc1nc(C)c(/C(O)=C\c2nc3ccc([N+](=O)[O-])cc3oc2=O)o1 | -3% | -10% | 1% | u | 11µM* | -10%
CCOc1cc(/C=C2\N=C(SC)SC2=O)cc([N+](=O)[O-])c1OC(C)=O | -2% | -9% | -6% | 50µM* | u | i
CN(C)c1ccc(/C=C/c2cc(Cl)nc3ccccc23)cc1 | x | x | x | 0% | x | x
Cc1cc(C)nc(SCc2ccc(C(=O)N/N=C3\CCCC(=O)C3)cc2)n1 | -8% | 20% | -11% | 6% | 20% | 22µM*
C[C@@H]1[C@H](c2ccccc2)OCCS(=O)(=O)N1Cc1ccc(F)cc1 | x | x | x | -18% | x | x
CCCc1nn(C)c2c(=O)[nH]c(-c3ccccc3OCC)nc12 | -4% | 0% | 4% | 5% | 1% | 9%
SMILES | BLM inh | APEX1 inh | PGK inhibitor | FEN1 inhibitor | GLS inh | RECQ1 inh
Cc1ccc2c(n1)Oc1ccc(C(C)C(=O)OCC(=O)N(C)C)cc1C2 (stereo unspecified) | x | x | x | x | 15% | x
CCN1CCc2c(sc(NC(=O)CSc3ccccc3)c2-c2nc3ccccc3s2)C1 | -9% | x | 2% | 4% | 3% | x
COc1ccc(-c2noc(C3CCCN(C(=O)c4ccc(F)cc4)C3)n2)cc1 (stereo unspecified) | -3% | -7% | -1% | 89µM* | -3% | x
O=[N+]([O-])c1ccc2c(c1)C=C/C2=C\c1ccc(C=S)cc1 | x | x | x | -21% | x | x
CCc1cc(C(=O)N=Nc2c(O)[nH]c3ccc([N+](=O)[O-])cc23)c2ccccc2n1 | 18µM* | -11% | -8% | u | 24% | 1%
CCCCC(CC)CO (stereo unspecified) | x | 28% | i | 5% | 0% | -3%
CNc1ccc(C=O)cc1Cl | x | x | x | -7% | x | x
Cc1ccccc1N=Cc1cccc(O)c1O | -11% | u | -6% | 50µM* | u | u
O=C(O)c1cc(-c2cc(C(=O)O)c3ccccc3n2)nc2ccccc12 | -1% | -2% | x | x | x | x
COc1cccc(C2Nc3ccc4ccccc4c3C3=C2C(=O)CC(C)(C)C3)c1OCC(=O)O (stereo unspecified) | -1% | 10% | -8% | -1% | 13µM* | x
COc1ccc(CNC(=O)c2cc3c(-c4ccc(Cl)cc4)nn(C)c3s2)cc1 | -4% | x | i | -21% | -13% | x
COc1ccccc1NC(=O)Nc1ccc(Cl)c(S(=O)(=O)Nc2ccccc2OC)c1 | -8% | 33% | 5% | -11% | 6% | -16%
Cc1cc(NS(=O)(=O)c2ccc(NC(=O)COc3c(C)cc(Br)cc3C)cc2)no1 | -2% | 58% | i | 2% | 7.9µM* | x
CCOc1ccc(/C=C2/SC(=S)N(C(C(=O)O)c3ccccc3)C2=O)cc1OCC (stereo unspecified) | -7% | 3% | -6% | -2% | u | 22µM*
CC(C)C[C@@H](CNCC(=O)[C@H](Cc1ccccc1)NC(=O)c1[nH]cnc1C(=O)N[C@H](CN)CC(C)C)NC(=O)c1nc[nH]c1C(=O)N[C@@H](CC(=O)O)C(=O)O | x | x | i | 14% | 13µM* | x
COc1cccc(CN2CCN(C(=O)c3cccc(OC)c3)CC2)c1 | -5% | 37% | 0% | 11% | -4% | x
CCN(CCN(C)C)C(=O)c1ccc2c(c1NCCO)C(=O)c1ccccc1C2=O | 18µM* | 8% | -11% | u | -23% | 2%
O=C(c1ccc(F)cc1)N1CCCC(c2nc(-c3ccncc3)no2)C1 (stereo unspecified) | x | 6% | 0% | -10% | 3% | x
Cc1nc(/N=C(\N)NC(=O)c2ccccc2)nc2ccccc12 | 3% | 3% | -11% | 5% | 0% | -9%
O=C(CCCOc1ccc(Cl)cc1Cl)Nc1ccncc1 | -1% | 28µM* | -1% | -13% | 5% | -6%
CC1=C(C(=O)O)N2C(=O)C(NC(=O)C(N)c3ccc(O)cc3)C2SC1 (stereo unspecified) | -3% | 2% | x | x | x | 19%
